Legend:
[1] = target: High affinity nerve growth factor receptor (Homo sapiens) (UniProt P04629); conditions: at 1 µM;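 also: each value is the mean percent inhibition of TRKA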
[2] = target: BDNF/NT-3 growth factors receptor (Homo sapiens) (UniProt Q16620); conditions: at 0.1 µM
[3] = target: BDNF/NT-3 growth factors receptor (Homo sapiens) (UniProt Q16620); conditions: at 1 µM
[4] = target: NT-3 growth factor receptor (Homo sapiens) (UniProt Q16288); conditions: at 0.1 µM
[5] = target: NT-3 growth factor receptor (Homo sapiens) (UniProt Q16288); conditions: at 1 µM
[6] = target: T1, Tyrosine-protein kinase TXK (Homo sapiens) (UniProt P42681); conditions: at 0.1 µM
T1 sequence (whole entry): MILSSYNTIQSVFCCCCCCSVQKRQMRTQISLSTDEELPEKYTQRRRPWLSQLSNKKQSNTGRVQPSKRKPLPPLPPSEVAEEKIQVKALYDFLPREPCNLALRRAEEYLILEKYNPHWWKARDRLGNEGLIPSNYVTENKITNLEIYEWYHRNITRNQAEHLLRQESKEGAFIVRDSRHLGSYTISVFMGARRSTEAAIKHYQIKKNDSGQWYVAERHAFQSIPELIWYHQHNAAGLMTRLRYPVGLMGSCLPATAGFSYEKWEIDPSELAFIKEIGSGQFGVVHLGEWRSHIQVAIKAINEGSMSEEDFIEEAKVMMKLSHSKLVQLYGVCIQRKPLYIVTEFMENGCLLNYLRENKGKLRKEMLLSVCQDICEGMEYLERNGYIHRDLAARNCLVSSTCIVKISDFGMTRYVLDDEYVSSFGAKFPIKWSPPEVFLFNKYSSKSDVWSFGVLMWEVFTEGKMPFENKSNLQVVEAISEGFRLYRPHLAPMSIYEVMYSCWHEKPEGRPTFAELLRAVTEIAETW

[7] = target: T1, Tyrosine-protein kinase TXK (Homo sapiens); conditions: at 1 µM
[8] = target: Non-receptor tyrosine-protein kinase TYK2 (Homo sapiens) (UniProt P29597); conditions: at 0.1 µM;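 also: each value is a mean of the inhibition readings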
Sequence of Non-receptor tyrosine-protein kinase TYK2 (Homo sapiens) (P29597 whole entry): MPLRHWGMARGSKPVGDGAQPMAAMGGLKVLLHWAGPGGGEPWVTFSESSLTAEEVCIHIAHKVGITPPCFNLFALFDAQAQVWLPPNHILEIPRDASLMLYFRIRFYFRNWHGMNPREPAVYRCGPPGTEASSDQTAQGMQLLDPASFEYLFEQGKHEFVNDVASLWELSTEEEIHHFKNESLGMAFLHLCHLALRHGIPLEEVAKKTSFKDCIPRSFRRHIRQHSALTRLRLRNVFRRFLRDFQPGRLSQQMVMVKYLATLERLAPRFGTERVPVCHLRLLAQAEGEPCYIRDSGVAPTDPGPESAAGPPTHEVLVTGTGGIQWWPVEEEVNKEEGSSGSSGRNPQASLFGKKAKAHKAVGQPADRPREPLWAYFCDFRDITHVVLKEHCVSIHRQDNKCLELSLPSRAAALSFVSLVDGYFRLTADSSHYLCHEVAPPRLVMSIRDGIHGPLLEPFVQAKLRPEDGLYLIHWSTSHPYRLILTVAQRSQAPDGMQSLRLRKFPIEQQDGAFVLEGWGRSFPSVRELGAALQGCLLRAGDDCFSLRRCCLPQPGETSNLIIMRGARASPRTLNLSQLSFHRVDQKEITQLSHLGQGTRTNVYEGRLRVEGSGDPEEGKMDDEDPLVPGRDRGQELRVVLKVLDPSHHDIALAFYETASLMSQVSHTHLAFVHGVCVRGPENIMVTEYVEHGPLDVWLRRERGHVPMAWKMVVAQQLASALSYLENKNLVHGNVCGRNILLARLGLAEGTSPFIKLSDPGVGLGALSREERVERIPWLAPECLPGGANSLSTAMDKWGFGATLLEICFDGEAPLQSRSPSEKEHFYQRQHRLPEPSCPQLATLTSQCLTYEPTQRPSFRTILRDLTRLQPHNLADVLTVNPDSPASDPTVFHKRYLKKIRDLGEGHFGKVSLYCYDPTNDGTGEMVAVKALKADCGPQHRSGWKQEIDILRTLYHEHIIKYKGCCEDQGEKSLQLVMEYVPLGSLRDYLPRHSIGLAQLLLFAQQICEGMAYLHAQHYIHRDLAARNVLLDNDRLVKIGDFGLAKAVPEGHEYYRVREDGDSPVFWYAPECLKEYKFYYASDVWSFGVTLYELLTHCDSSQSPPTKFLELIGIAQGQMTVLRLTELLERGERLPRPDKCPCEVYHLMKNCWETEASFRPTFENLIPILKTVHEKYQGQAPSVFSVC

[9] = target: T2, Dual specificity protein kinase TTK (Homo sapiens) (UniProt P33981); conditions: at 1 µM;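 also: reported figures are mean TTK inhibition at 1 µM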
T2 sequence (whole entry): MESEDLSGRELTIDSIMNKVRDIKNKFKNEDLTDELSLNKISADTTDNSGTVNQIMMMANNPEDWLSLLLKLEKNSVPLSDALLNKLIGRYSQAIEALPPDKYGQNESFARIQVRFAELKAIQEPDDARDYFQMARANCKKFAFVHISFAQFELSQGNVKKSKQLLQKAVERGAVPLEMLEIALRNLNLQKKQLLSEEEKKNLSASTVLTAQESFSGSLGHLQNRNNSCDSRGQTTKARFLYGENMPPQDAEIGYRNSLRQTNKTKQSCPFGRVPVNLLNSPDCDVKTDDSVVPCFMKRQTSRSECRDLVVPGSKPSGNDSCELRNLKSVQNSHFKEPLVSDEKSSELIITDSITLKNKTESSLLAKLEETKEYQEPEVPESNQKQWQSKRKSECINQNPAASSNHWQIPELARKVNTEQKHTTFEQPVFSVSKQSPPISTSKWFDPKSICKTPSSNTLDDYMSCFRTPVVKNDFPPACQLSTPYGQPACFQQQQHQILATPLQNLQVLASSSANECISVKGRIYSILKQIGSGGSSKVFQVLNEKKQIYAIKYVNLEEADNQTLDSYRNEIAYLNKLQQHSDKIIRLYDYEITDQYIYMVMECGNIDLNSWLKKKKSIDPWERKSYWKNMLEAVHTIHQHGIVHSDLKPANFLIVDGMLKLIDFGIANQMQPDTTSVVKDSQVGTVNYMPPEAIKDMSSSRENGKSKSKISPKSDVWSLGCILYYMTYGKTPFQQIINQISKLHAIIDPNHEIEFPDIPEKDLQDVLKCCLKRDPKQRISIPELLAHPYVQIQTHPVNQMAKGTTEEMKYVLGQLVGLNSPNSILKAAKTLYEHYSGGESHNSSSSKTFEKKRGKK

[10] = target: T3, Aurora kinase A (Homo sapiens) (UniProt O14965); conditions: at 0.1 µM;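 also: each reported value is a mean percent inhibition of Aurora-A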
T3 sequence (whole entry): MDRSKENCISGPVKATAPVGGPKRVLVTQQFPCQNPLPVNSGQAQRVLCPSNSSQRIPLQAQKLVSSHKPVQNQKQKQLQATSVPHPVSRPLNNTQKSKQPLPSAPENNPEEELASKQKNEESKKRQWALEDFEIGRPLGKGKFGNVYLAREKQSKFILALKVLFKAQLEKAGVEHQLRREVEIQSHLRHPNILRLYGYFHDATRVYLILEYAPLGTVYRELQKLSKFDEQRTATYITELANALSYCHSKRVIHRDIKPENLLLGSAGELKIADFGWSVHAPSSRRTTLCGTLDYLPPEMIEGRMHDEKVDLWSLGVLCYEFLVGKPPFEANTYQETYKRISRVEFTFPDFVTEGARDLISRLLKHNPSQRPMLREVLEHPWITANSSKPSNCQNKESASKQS

Sequence of BDNF/NT-3 growth factors receptor (Homo sapiens) (Q16620 32-822 limits assumed): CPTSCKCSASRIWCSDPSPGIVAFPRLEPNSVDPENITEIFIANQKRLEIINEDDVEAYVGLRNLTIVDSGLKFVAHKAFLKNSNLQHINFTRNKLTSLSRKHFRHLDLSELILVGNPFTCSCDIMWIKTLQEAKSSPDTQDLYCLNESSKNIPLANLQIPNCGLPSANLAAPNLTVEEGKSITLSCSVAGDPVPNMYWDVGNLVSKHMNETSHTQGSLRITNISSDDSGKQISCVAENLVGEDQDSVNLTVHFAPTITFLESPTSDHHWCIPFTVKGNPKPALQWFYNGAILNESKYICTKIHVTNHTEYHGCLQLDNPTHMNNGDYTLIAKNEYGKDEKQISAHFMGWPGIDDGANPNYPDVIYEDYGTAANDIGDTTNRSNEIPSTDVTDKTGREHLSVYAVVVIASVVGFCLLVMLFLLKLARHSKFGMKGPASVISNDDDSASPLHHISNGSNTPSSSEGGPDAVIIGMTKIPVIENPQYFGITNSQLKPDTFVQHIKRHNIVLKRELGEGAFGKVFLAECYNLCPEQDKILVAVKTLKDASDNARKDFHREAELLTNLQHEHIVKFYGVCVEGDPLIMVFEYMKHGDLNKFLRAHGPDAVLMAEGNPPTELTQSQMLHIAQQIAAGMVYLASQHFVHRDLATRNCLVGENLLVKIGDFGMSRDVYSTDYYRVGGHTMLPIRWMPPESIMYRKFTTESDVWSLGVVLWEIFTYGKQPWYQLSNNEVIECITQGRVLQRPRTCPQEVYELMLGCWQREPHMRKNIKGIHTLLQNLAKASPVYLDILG
Sequence of High affinity nerve growth factor receptor (Homo sapiens) (P04629 33-796 limits assumed): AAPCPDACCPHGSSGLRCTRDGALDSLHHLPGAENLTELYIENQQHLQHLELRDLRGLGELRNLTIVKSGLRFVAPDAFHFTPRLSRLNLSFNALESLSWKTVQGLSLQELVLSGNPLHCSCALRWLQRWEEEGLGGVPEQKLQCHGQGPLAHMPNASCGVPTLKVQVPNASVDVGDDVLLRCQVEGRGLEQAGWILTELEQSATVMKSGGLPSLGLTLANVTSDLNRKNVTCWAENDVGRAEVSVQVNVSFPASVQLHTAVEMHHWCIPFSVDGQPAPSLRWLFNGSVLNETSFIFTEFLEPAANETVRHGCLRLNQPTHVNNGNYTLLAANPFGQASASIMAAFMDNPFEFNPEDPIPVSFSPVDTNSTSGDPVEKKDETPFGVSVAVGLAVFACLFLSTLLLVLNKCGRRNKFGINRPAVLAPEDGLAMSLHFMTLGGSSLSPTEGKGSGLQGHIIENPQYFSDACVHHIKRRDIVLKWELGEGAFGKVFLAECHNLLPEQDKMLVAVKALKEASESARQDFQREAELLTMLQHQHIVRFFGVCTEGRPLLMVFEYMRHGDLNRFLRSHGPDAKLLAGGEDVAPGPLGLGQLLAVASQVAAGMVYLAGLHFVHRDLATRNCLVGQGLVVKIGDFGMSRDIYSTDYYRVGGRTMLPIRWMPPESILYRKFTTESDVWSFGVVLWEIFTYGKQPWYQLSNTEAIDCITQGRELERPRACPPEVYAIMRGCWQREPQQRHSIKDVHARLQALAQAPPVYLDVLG
Sequence of NT-3 growth factor receptor (Homo sapiens) (Q16288 32-839 limits assumed): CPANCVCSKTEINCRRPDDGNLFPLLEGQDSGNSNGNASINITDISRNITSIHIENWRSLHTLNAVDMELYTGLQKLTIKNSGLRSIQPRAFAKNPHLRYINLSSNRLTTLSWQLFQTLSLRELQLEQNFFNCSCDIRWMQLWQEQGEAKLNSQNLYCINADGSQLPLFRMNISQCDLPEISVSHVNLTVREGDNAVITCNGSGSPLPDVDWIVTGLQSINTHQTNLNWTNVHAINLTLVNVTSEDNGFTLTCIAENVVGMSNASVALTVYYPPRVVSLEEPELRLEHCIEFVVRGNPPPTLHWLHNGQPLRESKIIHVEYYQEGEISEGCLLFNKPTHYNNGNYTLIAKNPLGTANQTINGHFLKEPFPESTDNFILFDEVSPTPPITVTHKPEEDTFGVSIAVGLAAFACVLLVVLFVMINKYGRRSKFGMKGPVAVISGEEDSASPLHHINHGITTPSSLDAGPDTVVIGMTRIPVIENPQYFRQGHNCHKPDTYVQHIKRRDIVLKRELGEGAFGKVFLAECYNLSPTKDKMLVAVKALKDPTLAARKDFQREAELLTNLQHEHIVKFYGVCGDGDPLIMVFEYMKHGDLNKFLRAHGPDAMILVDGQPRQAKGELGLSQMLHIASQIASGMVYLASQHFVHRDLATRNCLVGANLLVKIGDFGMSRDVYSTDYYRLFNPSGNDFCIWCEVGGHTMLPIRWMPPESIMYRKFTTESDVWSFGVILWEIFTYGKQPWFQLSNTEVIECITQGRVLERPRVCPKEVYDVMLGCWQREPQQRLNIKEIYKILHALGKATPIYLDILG

Structure (SMILES) | inhibition [1] [%] | inhibition [2] [%] | inhibition [3] [%] | inhibition [4] [%] | inhibition [5] [%] | inhibition [6] [%] | inhibition [7] [%] | inhibition [8] [%] | inhibition [9] [%] | inhibition [10] [%]
NS(=O)(=O)c1ccc(-c2ccc3c(NC(=O)C4CC4)n[nH]c3c2)cc1 | 0.03 | 0.8 | 5.39 | 2.06 | 9.04 | 3.28 | 4.88 | -5.6 | 7.86 | 3.44
Nc1nonc1-c1nc2cnccc2n1C1CCCCC1 | -1.13 | -1.42 | -0.84 | -0.5 | 0.67 | -1.24 | -0.03 | 4.5 | 4.51 | -0.63
CCn1c(-c2nonc2N)nc2c(C#CC(C)(C)O)ncc(OCC3CCNCC3)c21 | 2.62 | 3.08 | 1.98 | 3.15 | 3.69 | -1.16 | -1.53 | -1.24 | 11.4 | -1.94
COc1cc(C=NNc2ncnc3c2cnn3Cc2ccccc2)ccc1O | 2.96 | 0.74 | 23.4 | 0.17 | 14 | 1.55 | 19.6 | 3.47 | 3.09 | 2.88
CCn1c(-c2nonc2N)nc2c(C#CC(C)(C)O)nc(O[C@@H](CN)c3ccccc3)cc21 | 0.16 | -1.86 | 1.16 | -1.62 | 0.7 | 2.06 | 2.31 | 2.96 | 8.72 | 0.22
COc1cc2c(cc1Nc1nc(Nc3ccsc3C(N)=O)c3cc[nH]c3n1)N(C(=O)CN(C)C)CCC2 |  | -0.6 | 3.59 | -1.52 | 3.92 | -2.39 | -1.59 | -8.98 | 36.4 | 2.03
CCn1c(-c2nonc2N)nc2c(C#CCN)ncc(OCCCN)c21 | -4.23 | -0.67 | -1.3 | 0.15 | 2.14 | -1.46 | -3.71 | 5.99 | -3.71 | -1.21
CCn1c(-c2nonc2N)nc2c(C#CC(C)(C)O)ncc(OC[C@@H]3CCCN3)c21 | -3.52 | -0.66 | 0.79 | 1.15 | -0.37 | -0.98 | 1.67 | -0.97 | 4.1 | 3.07
COc1cccc(-n2ncc3c(N/N=C/c4ccncc4)ncnc32)c1 | 12.8 | 7.74 | 37.6 | 8.44 | 36.9 | 4.8 | 18.6 | -2.74 | 18.5 | 12.1
NC(=O)c1sc(-n2cnc3cc(C(F)(F)F)ccc32)cc1OCc1ccccc1Br | -0.05 | 3 | 1.49 | 1.41 | 2.25 | 1.4 | 3.45 | 0.53 | 3.54 | 1.18
Fc1ccc(-c2ncn(C3CCNCC3)c2-c2ccnc(Oc3ccccc3)n2)cc1 | 1.69 | 1.68 | 2.74 | 1.74 | 1.25 | -5.33 | -2.78 | -1.8 | 6.14 | -3.42
Cc1cc(-c2ccco2)cc(C)c1/C=C/c1cncc(-c2nn[nH]n2)c1 | -4.92 | -0.9 | 4.36 | -0.6 | 5.53 | -0.29 | 4.01 | 0.06 | 4.48 | 3.01
NS(=O)(=O)c1ccc(N/C=C2\C(=O)Nc3ccc4ncsc4c32)cc1 | 51.3 | 19.1 | 65.9 | 21.6 | 66.9 | -0.44 | 10.8 | 1.37 | 62.4 | 30
COc1cccc(COc2cc(-n3cnc4ccccc43)sc2C(N)=O)c1 | -7.54 | -0.03 | -0.8 | -2.79 | -1.55 | -1.73 | 2.43 | -1.93 | 4.76 | 2.16
